Legend:
Conditions in all cases: Compound concentration 20.0 uM
[1] = molecular target: Tyrosine-protein kinase ABL1 (Homo sapiens) (UniProt P00519)
[2] = molecular target: Bromodomain-containing protein 4 (Homo sapiens) (UniProt O60885)
[3] = molecular target: Cyclin-dependent kinase 2 (Homo sapiens) (UniProt P24941)
[4] = molecular target: Casein kinase I isoform delta (Homo sapiens) (UniProt P48730)
[5] = molecular target: Glycogen synthase kinase-3 beta (Homo sapiens) (UniProt P49841)
[6] = molecular target: Mitogen-activated protein kinase 1 (Homo sapiens) (UniProt P28482)
[7] = molecular target: T1, Aurora kinase A (Homo sapiens) (UniProt O14965)
T1 sequence (whole entry): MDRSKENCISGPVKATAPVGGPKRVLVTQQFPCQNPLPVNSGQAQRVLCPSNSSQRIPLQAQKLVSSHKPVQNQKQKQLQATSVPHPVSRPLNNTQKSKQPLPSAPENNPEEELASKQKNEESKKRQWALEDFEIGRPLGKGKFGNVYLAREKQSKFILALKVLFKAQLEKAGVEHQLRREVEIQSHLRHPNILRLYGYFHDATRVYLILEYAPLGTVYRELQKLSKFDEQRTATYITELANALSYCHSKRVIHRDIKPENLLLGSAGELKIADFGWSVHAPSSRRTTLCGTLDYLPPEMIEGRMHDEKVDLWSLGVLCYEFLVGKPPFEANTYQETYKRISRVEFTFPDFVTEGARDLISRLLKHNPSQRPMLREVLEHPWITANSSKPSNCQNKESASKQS

[8] = molecular target: T2, Transcription intermediary factor 1-alpha (Homo sapiens) (UniProt O15164)
T2 sequence (whole entry): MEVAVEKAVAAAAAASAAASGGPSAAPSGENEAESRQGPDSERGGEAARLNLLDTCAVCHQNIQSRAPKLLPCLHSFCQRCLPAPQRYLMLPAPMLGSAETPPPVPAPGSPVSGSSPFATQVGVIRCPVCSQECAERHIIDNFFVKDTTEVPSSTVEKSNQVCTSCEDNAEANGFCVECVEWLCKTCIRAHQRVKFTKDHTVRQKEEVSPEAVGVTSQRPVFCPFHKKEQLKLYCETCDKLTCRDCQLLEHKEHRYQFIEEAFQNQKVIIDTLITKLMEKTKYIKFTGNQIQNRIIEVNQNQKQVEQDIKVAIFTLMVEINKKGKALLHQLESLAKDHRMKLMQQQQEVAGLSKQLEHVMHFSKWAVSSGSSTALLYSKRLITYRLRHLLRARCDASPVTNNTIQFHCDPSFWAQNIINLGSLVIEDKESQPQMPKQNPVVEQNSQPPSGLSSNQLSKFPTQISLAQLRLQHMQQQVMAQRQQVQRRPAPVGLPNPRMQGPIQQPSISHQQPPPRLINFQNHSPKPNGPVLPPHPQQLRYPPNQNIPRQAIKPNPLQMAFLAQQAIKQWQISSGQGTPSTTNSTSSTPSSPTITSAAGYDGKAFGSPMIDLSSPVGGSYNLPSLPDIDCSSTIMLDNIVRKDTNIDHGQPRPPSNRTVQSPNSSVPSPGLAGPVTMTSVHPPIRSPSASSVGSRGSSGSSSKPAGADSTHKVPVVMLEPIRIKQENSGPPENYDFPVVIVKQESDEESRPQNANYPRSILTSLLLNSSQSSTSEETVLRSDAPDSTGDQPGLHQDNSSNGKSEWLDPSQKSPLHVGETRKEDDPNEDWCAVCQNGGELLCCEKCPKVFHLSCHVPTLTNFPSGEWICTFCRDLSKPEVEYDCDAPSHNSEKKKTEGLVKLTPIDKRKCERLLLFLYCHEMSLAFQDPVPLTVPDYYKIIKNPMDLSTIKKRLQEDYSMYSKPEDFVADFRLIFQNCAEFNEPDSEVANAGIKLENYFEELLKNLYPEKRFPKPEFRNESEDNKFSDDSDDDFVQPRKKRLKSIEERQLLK

Glycogen synthase kinase-3 beta (Homo sapiens), sequence (P49841 whole entry, looked up): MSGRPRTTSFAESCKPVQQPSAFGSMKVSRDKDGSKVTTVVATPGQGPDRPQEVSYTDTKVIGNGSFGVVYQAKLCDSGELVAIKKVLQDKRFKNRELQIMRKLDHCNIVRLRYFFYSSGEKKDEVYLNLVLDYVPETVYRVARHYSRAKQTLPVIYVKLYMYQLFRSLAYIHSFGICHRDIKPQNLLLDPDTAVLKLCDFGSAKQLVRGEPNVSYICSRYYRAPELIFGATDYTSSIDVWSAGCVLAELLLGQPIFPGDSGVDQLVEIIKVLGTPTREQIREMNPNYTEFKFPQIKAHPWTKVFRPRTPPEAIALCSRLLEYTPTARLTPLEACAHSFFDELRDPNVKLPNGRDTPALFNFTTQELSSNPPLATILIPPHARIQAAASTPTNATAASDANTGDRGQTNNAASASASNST
Casein kinase I isoform delta (Homo sapiens), sequence (P48730 whole entry, looked up, canonical isoform): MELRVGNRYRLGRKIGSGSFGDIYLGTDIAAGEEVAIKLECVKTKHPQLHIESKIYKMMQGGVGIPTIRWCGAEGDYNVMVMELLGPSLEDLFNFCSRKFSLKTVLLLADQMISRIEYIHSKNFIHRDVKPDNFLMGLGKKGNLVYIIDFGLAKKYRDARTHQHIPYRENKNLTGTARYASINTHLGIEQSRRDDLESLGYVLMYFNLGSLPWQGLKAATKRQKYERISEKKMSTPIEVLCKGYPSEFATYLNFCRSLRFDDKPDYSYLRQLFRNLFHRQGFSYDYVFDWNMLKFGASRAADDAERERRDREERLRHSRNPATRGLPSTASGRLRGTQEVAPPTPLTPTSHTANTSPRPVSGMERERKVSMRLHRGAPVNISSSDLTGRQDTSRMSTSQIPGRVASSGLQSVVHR
Mitogen-activated protein kinase 1 (Homo sapiens), sequence (P28482 whole entry): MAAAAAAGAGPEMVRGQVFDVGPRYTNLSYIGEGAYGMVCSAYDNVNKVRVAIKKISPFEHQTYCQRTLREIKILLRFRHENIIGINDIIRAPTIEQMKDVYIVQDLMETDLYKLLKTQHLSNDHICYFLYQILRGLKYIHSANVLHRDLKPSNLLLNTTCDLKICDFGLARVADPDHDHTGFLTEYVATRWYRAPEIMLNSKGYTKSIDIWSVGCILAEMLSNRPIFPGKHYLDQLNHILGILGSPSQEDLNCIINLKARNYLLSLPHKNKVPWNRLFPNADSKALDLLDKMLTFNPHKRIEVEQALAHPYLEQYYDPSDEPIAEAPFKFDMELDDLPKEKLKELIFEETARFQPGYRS
Tyrosine-protein kinase ABL1 (Homo sapiens), sequence (P00519 whole entry): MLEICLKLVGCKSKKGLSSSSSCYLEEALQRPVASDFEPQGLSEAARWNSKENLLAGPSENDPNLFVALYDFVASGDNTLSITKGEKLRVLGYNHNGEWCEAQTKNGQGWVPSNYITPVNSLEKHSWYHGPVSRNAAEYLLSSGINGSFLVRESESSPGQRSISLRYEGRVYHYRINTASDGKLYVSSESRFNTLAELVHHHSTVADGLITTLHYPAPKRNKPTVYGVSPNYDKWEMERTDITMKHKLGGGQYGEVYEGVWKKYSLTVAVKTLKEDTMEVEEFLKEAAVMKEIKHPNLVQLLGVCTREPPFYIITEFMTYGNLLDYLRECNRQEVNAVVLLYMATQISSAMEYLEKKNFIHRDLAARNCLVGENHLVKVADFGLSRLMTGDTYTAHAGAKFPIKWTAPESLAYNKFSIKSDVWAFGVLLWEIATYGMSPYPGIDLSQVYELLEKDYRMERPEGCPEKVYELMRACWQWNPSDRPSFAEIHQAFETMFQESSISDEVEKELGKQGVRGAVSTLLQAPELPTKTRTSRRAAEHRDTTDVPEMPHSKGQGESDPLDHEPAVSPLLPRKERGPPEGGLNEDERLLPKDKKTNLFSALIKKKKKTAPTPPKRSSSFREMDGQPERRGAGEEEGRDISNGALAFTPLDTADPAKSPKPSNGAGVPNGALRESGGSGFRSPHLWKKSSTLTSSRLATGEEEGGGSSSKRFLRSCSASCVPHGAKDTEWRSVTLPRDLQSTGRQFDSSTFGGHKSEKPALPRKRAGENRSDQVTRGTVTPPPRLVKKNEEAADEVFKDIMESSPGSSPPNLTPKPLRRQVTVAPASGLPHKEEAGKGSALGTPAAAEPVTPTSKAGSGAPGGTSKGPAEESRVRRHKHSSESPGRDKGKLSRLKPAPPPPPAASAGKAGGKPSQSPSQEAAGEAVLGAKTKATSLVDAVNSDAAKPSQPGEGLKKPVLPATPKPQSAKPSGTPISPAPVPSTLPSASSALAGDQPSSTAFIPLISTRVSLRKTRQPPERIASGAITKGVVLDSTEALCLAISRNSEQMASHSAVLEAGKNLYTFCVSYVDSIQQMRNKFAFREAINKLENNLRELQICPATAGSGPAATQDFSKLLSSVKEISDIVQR

| Compound | ΔTm [1] | ΔTm [2] | ΔTm [3] | ΔTm [4] | ΔTm [5] | ΔTm [6] | ΔTm [7] | ΔTm [8] |
| --- | --- | --- | --- | --- | --- | --- | --- | --- |
| O=C(CCCCCCNC(=O)c1cnc(N(c2ccccc2)c2ccccc2Cl)nc1)NO | 0.43 °C | -2.47 °C | 0.09 °C | 0.15 °C | -0.06 °C | -0.04 °C | -0.63 °C | -0.75 °C |
| Cc1ncccc1-c1cnc(NCc2c(F)ccc3c2CCO3)n2cnnc12 | 0.04 °C | -1.73 °C | 0.42 °C | 0.15 °C | -0.06 °C | 0.37 °C | -0.39 °C | -1.52 °C |
| O=C(Nc1cc(C(F)F)ns1)Nc1cc(F)ncc1CO | 0.52 °C | -1.44 °C | 0.5 °C | -0.49 °C | 1.08 °C | 0.14 °C | -1.82 °C | 0.59 °C |
| Cc1ccnc(NS(=O)(=O)c2ccc(NC(=O)Nc3ccc(S(=O)(=O)Nc4nccc(C)n4)cc3)cc2)n1 | 0.29 °C | -0.01 °C | 0.44 °C | -0.62 °C | -1.11 °C | 0.44 °C | -1.78 °C | 2.1 °C |
| O=C(COc1ccc(-c2oc3cc(O)c(C(=O)O)cc3c2C#Cc2cccc(Cl)c2)cc1)NC1CC1 | 0.23 °C | -1.93 °C | 0.55 °C | 0.15 °C | -0.41 °C | -0.57 °C | -0.11 °C | -0.84 °C |
| CC(C)(C)c1ccc(CN(C(=O)CN(Cc2c(F)c(F)c(F)c(F)c2F)S(=O)(=O)c2ccc(F)cc2)c2ccc(C(=O)NO)cc2)cc1 | 1.56 °C | 8.81 °C | 9.04 °C | -5.74 °C | 14.4 °C | -2.29 °C | 9.93 °C | 0 °C |
| CNC(=O)c1cnc(N2CCC[C@H](N)C2)nc1Nc1cc(C(C)C)nc(C(C)C)c1 | 0.5 °C | -1.65 °C | 0.07 °C | 1.75 °C | -0.33 °C | 0.06 °C | -0.12 °C | -1 °C |
| Cn1cc(-c2ccncc2)c(-c2ccc(OCc3ccc4ccccc4n3)cc2)n1 | 0.66 °C | -0.49 °C | -0.35 °C | 1.79 °C | 0 °C | 0.13 °C | 2.06 °C | 0.65 °C |
| Cc1cc(S(C)(=O)=O)c(S(C)(=O)=O)cc1C(=O)NC(=N)N | 0.73 °C | -0.31 °C | 0.23 °C | -0.54 °C | 0.15 °C | 0.12 °C | -1.63 °C | 0.34 °C |
| O=C(O)CCNC(=S)NCCCC[C@H](NS(=O)(=O)c1cccc(F)c1)C(=O)N[C@@H](Cc1c[nH]c2ccccc12)C(=O)NC1CCC1 | 0.2 °C | -3.5 °C | -0.16 °C | -0.24 °C | -0.19 °C | 0.22 °C | -2.13 °C | -1.96 °C |
| C[C@]12CCCN1CC1=NNC(=O)c3cc(F)cc4[nH]c2c1c34 | 0.67 °C | 2.16 °C | 2.04 °C | 1.06 °C | 8.59 °C | 0.1 °C | 1.26 °C | 0 °C |
| CCCn1/c(=N/C(=O)c2cccc(C(N)=O)c2)[nH]c2ccccc21 | 1.41 °C | -1.51 °C | 0.06 °C | 0.95 °C | -0.17 °C | -1.41 °C | -0.08 °C | -0.27 °C |
| Nc1nc(NC2CC2)cc(-c2cccc(Cl)c2Cl)n1 | 0.77 °C | -2.44 °C | 0.2 °C | -0.46 °C | 0.36 °C | 0.25 °C | -1.81 °C | 0.87 °C |
| CC(=O)N1CCC(c2ccc(C(=O)NC(=N)N)cc2C(F)(F)F)CC1 | 0.12 °C | 0.39 °C | 0.7 °C | -0.02 °C | -0.96 °C | 0.47 °C | -0.69 °C | 1.39 °C |
| C[C@@H](COCCC(=O)N1CCN(c2ncc(C(F)(F)F)cn2)CC1)Nc1cn[nH]c(=O)c1C(F)(F)F | 0.66 °C | -3.06 °C | -0.01 °C | -0.13 °C | 0 °C | 0.21 °C | -2.44 °C | -0.58 °C |
| CN1C(=O)c2c(nn(Cc3ccc(-c4cccc(F)n4)cc3)c2Nc2ccccc2)N2C1=N[C@@H]1CCC[C@@H]12 | 0.2 °C | 0.64 °C | -0.42 °C | -0.09 °C | 2.76 °C | 0.5 °C | -0.82 °C | 0.46 °C |
| O=C(c1cc(Cl)c(O)c(Cl)c1)N1CS(=O)(=O)c2ccccc21 | 0.71 °C | -0.92 °C | 0.15 °C | -0.26 °C | 0.51 °C | 0.24 °C | -2.22 °C | -0.84 °C |
| CC(C)N(CCCNC(=O)Nc1ccc(C(C)(C)C)cc1)C[C@H]1O[C@@H](n2ccc3c(N)ncnc32)[C@H](O)[C@@H]1O | 0.45 °C | -1.62 °C | 0.52 °C | 0.47 °C | -0.31 °C | 0.01 °C | 0.01 °C | -1.18 °C |
| O=C(NCc1ncccc1F)c1coc(CCNCCc2nc3ccccc3[nH]2)n1 | 0.46 °C | -3.66 °C | -0.13 °C | -0.23 °C | -0.87 °C | -0.05 °C | -2.57 °C | -0.59 °C |
| OC[C@H]1O[C@@H](c2ccc(Cl)c(Cc3ccc(OCCOC4CC4)cc3)c2)[C@H](O)[C@@H](O)[C@@H]1O | 0.7 °C | -2.67 °C | 0.19 °C | -1.19 °C | -0.38 °C | 0.15 °C | -2.84 °C | 0.19 °C |
| CC(C)C(=O)c1c(C(C)C)nn2ccccc12 | 0.8 °C | -2.97 °C | 0.95 °C | 0.19 °C | -0.21 °C | 0.12 °C | -2.35 °C | 0.7 °C |
| CC(=O)OCCN1C(=O)c2c(C)nc3ccc(S(=O)(=O)N4CCOCC4)cc3c2C1=O | -0.43 °C | -1.49 °C | -0.16 °C | 0.13 °C | -0.73 °C | -0.31 °C | -1.13 °C | -1.22 °C |
| O=C(NO)c1ccc(CN(c2cnccn2)c2cnccn2)cc1 | 0.4 °C | -1.6 °C | -0.02 °C | 0.05 °C | -1.38 °C | -0.44 °C | -0.32 °C | -1.38 °C |
| CS(=O)(=O)c1ccc(Oc2cc(F)cc(C#N)c2)c2c1[C@H](O)[C@H](F)[C@@H]2F | 0.05 °C | 2.78 °C | 0.17 °C | -0.33 °C | -0.61 °C | 0.64 °C | -2.09 °C | 1.99 °C |
| CC(=O)O[C@]1(C(C)=O)CC[C@H]2[C@@H]3C=C(Cl)C4=CC(=O)[C@@H]5C[C@@H]5[C@]4(C)[C@H]3CC[C@@]21C | 0.36 °C | -1.71 °C | 0.15 °C | 0.16 °C | -0.72 °C | -0.22 °C | -1.49 °C | -1.08 °C |
| NS(=O)(=O)OC[C@H]1C[C@@H](Nc2ccnc3cc(-c4cccc(SC(F)(F)F)c4)nn23)[C@H](O)[C@@H]1O | 1.49 °C | 1.04 °C | 0.04 °C | 0.4 °C | -1.24 °C | 0.75 °C | -1.12 °C | 1.39 °C |
| CCCc1nc(C)c2c(=O)nc(-c3cc(S(=O)(=O)N4CCN(CC)CC4)ccc3OCC)[nH]n12 | 0.09 °C | 1.95 °C | 1 °C | 0.05 °C | -1.14 °C | 0.18 °C | -2.18 °C | 1.86 °C |
| Cc1ccc2[nH]c(-n3nc(C)c(Cc4ccccc4)c3O)nc2c1 | 0.97 °C | -3.32 °C | 0.2 °C | 0.73 °C | 0.42 °C | 0.56 °C | -1.88 °C | -0.69 °C |
| COC[C@H](NC(=O)c1ccn(S(C)(=O)=O)c1)C(=O)Nc1nc(-c2cccc(-c3ccn(C)n3)c2)cs1 | 0.67 °C | -0.81 °C | 0.17 °C | 0.35 °C | -3.25 °C | 0.35 °C | -2.2 °C | -1.12 °C |
| CC(=O)N[C@@H](C)C(=O)N[C@@H](CCC(=O)O)C(=O)N[C@H](C(=O)N[C@@H](C=O)CC(=O)O)C(C)C | 0.22 °C | -2.8 °C | -0.37 °C | 0.14 °C | -0.69 °C | 0.23 °C | -1.91 °C | -0.66 °C |

Source: ChEMBL document CHEMBL5724796, “Tm Shift (DSF) assay results for EUbOPEN Chemogenomics Library” (2024)
